# Key:
# Test in all cases: thermal shift delta Tm vs DMSO control; higher = stronger stabilization (binding)
# Conditions in all cases: 12.5 µM; protein concentration 2 µM
# [1] = tested on: LOC_OS01G01410-cb001
# In short: (§1)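 Rice kinase domain constructs, made in E. coli and purified, were placed in 96-well plates at 2 μM in 19.5 μl of 100 mM potassium phosphate pH 7.5, 150 mM NaCl, 10% glycerol and 5 × SYPRO Orange, with compound in DMSO. A temperature ramp from 25°C to 95°C at 0.05°C/s was used for differential scanning fluorimetry. The melting temperature shift is a triplicate mean compared with DMSO-only protein, derived from Boltzmann fits.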
# [2] = tested on: LOC_OS01G02750-cb003
# In short: as §1
# [3] = tested on: LOC_OS01G10900-cb004
# In short: as §1
# [4] = tested on: LOC_OS01G13800-cb001
# In short: as §1
# [5] = tested on: LOC_OS01G14860-cb001
# In short: as §1
# [6] = tested on: LOC_OS01G21960-cb002
# In short: as §1
# [7] = tested on: LOC_OS01G39600-cb002
# In short: as §1
# [8] = tested on: LOC_OS01G48390-cb002
# In short: as §1
# [9] = tested on: LOC_OS01G51400-cb002
# In short: as §1
# [10] = tested on: T1, LOC_OS01G52050-cb004
# T1 sequence (whole entry): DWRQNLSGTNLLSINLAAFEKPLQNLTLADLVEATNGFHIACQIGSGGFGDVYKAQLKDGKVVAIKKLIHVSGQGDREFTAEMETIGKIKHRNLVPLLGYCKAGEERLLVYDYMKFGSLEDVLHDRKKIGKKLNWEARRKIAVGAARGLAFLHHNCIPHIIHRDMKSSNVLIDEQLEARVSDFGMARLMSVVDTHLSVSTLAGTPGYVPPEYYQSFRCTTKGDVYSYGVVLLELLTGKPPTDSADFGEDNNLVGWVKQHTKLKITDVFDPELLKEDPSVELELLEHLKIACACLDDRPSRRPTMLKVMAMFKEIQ
# In short: as §1
# 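Further: purified Escherichia coli-expressed rice kinase domain construct.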
SMILES,thermal shift delta Tm [1] [°C],thermal shift delta Tm [2] [°C],thermal shift delta Tm [3] [°C],thermal shift delta Tm [4] [°C],thermal shift delta Tm [5] [°C],thermal shift delta Tm [6] [°C],thermal shift delta Tm [7] [°C],thermal shift delta Tm [8] [°C],thermal shift delta Tm [9] [°C],thermal shift delta Tm [10] [°C]
CCNC(=O)C#Cc1ccc2c(C(=Nc3ccc(CN(C)C)cc3)c3ccccc3)c(O)[nH]c2c1,1.75,1.1,0.16,-0.3,5.63,0.65,3.52,1.35,-0.33,2.8
Cc1c(C(=O)N2CCOc3ccc(-c4ccc(N)nc4)cc3C2)ccc(S(C)(=O)=O)c1F,0.69,0.8,0.01,0.06,0.22,0.19,-0.01,0.13,0.26,0.52
"C[C@H](Nc1ncnc2nc[nH]c12)c1cc2cccc(Cl)c2c(=O)n1-c1ccccc1 [Duvelisib (IPI-145, INK1197)]",-0.46,0.34,0.09,-0.35,0.37,0.25,-0.51,1.02,0.38,0.47
Cc1ccc(-n2nc(C(C)(C)C)cc2NC(=O)NCc2cc(F)ccc2Oc2ccc3c(cnn3CCO)c2)cc1 [Pexmetinib (ARRY-614)],0.56,1.41,0.65,-0.01,0.85,1.27,0.75,1.8,0.36,1.87
C=CC(=O)Nc1cccc(Oc2nc(Nc3ccc(N4CCN(C)CC4)cc3)nc3ccsc23)c1,2.67,1.02,2.04,0.55,0.91,1.61,0.15,1.38,0.79,1.94
Cc1nc(Nc2ncc(C(=O)Nc3c(C)cccc3Cl)s2)cc(N2CCN(CCO)CC2)n1 [Dasatinib],1.38,0.59,4.47,0.61,0.27,1.22,5.93,0.6,0.66,0.79
Cn1cc(-c2ccc3nnc(Sc4ccc5ncccc5c4)n3n2)cn1,0.49,0.09,3.13,-0.11,-0.13,0.18,0.17,0.29,0.08,0.42
Cc1cc(Nc2cc(CN3CCOCC3)c3nc(C)c(Cc4ccc(Cl)cc4F)n3n2)n[nH]1,2.97,3.19,1.89,-0.62,7.26,2.02,2.41,5.72,-0.5,1.05
N[C@@H]1CCCN(c2c(/C=C3\SC(=O)NC3=O)cccc2-c2ccccc2)C1,0.41,0.59,0.27,-0.81,0.66,0.65,0.1,0.27,0,-0.01
COc1ccc(-c2cc3nccn3c(Nc3ncccc3C(N)=O)n2)cc1OC,1.05,1.45,1.83,0.09,6.47,2.98,0.18,1.07,0.17,2.44
O=C(NCCCNc1nc(Nc2cccc(NC(=O)N3CCCC3)c2)ncc1I)c1cccs1,4.61,2.64,1.85,-0.09,5.77,3.44,8.52,2.91,1.38,10.7
CCN1C(=O)CNc2ncc(-c3ccc(-c4nc[nH]n4)nc3C)nc21,0.49,-0.88,1.31,0.86,1.11,0.62,-1.87,0.34,-0.29,-1.26
Cc1ccc(S(=O)(=O)/C=C/C#N)cc1,-0.23,-1.35,-0.53,-0.18,-0.19,0.75,-1.97,2.88,0.21,-1.44
O=C(NOCC(O)CO)c1cc(Br)c(F)c(F)c1Nc1ccc(I)cc1F (stereo not given),0.9,3.49,1.07,1.05,1.29,1.44,0.76,1.12,0.46,2.46
CCn1c(=O)c(-c2ccc(-c3cncs3)cc2Cl)cc2cnc(Nc3ccc(N4CCN(C)CC4)cc3)nc21,0.16,-0.15,0.42,0.34,0.12,0.22,-0.49,-0.5,0.02,-0.32
CC(C)(C)NS(=O)(=O)c1cncc(-c2cc(F)c3nc(N)nn3c2)c1,0.2,0.93,0.04,0.1,0.32,0.56,0.65,0.32,0.36,0.57
COc1cc(N2CCN(C)CC2)ccc1Nc1ncc2c(n1)N(C)c1ccccc1C(=O)N2,0.72,1.11,1.07,-0.23,0.43,0.53,0.75,0.41,0.22,-0.22
Nc1[nH]nc2nnc(-c3c(-c4ccccc4)nn4ccccc34)cc12,0.52,0.34,0.36,0.24,1.87,0.45,-0.05,0.56,0.19,0.56
O=C1NC(=O)[C@@H](c2cn3c4c(cccc24)CCC3)[C@@H]1c1c[nH]c2ccccc12 [Tivantinib (ARQ 197)],0.55,0.06,0.15,0.17,0.16,0.75,0.54,0.43,0.27,0.75
COc1cc(N2CCC(N(C)C)CC2)ccc1Nc1ncc(Cl)c(Nc2ccccc2P(C)(C)=O)n1,0.42,-0.8,0.79,-0.94,0.31,1.95,-6.92,0.54,0.25,3.85

# — the supplement of paper PMC9694430
